# Measured values from the supplement of paper PMC12067093, “Discovery and optimisation of a covalent ligand for TRIM25 and its application to targeted protein ubiquitination” (Chemical Science, 2025).
# About 21,000 targets were measured; listed, in parts, are those with the largest changes and a random draw of the rest.
# Compound: Cc1cc(ccc1-c1ccccc1)C(=O)N1CCCN(CC1)C(=O)CCl [compound 10]
# Test: probe-labelled cysteine peptide fold change vs DMSO (competition) (log2 fold change); higher = less target engagement (more negative = stronger competition)
# Conditions: THP-1, incubation time: 4 h
# 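Also: competitive profiling in live THP-1 cells: cysteine peptides tagged with an iodoacetamide desthiobiotin (IA-DTB) probe, intensity after compound treatment relative to DMSO-treated cells.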
# UniProt P49792, sequence (P49792 whole entry, looked up): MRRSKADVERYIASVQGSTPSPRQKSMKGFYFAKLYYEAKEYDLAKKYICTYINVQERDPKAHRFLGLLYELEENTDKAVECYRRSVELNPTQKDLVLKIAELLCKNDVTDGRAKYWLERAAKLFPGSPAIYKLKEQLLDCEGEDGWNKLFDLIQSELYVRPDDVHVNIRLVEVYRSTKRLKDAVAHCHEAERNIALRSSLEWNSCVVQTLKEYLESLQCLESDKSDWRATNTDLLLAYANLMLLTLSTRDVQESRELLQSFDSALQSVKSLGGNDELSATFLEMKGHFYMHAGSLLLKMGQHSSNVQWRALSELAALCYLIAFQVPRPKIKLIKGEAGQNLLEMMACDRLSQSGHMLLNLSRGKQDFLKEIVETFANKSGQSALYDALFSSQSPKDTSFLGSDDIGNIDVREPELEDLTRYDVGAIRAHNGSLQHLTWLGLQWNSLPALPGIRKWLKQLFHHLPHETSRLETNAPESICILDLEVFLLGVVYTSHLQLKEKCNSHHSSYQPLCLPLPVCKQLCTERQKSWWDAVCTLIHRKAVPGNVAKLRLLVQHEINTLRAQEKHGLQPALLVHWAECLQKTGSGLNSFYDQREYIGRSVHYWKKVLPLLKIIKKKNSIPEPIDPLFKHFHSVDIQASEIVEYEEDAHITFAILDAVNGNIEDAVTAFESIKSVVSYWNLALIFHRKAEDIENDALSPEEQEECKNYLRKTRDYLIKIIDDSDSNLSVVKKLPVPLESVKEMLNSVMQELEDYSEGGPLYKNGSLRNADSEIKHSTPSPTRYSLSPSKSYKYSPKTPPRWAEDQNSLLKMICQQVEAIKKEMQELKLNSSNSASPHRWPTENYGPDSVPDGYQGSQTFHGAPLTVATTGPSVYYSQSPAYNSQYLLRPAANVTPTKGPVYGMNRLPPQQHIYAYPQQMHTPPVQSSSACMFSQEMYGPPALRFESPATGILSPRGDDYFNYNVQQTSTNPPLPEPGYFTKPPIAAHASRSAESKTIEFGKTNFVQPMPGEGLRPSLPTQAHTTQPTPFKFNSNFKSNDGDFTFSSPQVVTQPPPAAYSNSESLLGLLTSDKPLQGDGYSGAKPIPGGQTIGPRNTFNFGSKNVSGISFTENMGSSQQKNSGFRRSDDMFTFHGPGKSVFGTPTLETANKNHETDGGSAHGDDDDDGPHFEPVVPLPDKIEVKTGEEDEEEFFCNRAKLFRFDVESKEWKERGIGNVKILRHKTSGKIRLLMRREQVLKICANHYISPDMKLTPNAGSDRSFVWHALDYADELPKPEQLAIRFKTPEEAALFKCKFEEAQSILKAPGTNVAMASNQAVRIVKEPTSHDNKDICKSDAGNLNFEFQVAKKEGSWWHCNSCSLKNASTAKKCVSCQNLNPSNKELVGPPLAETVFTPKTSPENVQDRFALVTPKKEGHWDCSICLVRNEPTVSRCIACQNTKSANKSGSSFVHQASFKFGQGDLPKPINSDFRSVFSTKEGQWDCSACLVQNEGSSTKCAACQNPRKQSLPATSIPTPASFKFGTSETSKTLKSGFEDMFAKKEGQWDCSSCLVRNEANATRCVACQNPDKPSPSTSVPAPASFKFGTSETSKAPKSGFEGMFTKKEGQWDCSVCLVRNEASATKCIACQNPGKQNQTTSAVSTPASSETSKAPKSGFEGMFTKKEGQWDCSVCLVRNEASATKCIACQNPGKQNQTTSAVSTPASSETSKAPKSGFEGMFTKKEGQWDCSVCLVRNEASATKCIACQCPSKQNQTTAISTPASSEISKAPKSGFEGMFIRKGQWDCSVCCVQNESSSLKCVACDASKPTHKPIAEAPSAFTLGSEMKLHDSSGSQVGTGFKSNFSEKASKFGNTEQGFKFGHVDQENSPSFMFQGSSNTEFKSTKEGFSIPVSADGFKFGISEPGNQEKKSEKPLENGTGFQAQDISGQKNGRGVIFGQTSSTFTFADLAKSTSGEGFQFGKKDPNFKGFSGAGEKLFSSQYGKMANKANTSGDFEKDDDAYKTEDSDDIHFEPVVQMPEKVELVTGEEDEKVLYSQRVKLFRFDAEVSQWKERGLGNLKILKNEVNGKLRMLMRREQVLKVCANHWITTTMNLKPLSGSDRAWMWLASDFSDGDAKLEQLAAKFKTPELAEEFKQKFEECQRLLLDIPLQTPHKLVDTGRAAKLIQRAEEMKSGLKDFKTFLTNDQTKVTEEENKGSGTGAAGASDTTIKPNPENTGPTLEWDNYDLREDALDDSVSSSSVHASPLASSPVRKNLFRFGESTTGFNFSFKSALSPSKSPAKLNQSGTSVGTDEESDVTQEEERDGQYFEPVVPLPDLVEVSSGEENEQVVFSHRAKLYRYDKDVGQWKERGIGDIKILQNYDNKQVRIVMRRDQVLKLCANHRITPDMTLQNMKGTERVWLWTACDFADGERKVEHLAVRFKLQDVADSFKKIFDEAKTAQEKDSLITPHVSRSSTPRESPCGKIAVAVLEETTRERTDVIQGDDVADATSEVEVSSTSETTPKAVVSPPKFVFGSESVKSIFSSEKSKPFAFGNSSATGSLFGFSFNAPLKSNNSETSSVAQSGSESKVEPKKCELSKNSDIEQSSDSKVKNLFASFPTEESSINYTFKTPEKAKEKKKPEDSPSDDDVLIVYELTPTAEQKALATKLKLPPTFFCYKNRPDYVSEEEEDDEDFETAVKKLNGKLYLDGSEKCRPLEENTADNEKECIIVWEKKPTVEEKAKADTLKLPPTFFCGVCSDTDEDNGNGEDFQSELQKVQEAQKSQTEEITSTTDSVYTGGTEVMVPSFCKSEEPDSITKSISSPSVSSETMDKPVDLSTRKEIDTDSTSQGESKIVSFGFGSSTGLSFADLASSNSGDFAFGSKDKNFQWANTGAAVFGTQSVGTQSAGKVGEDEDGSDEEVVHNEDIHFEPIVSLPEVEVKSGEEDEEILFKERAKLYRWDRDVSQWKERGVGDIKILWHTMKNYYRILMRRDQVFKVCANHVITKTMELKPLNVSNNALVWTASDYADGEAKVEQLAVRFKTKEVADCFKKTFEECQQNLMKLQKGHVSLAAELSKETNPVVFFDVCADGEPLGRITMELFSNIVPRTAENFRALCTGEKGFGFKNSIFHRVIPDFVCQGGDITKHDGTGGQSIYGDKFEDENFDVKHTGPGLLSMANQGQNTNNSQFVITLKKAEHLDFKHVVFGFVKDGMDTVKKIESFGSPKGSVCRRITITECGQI
# UniProt Q9BZL6, sequence (Q9BZL6 whole entry, looked up): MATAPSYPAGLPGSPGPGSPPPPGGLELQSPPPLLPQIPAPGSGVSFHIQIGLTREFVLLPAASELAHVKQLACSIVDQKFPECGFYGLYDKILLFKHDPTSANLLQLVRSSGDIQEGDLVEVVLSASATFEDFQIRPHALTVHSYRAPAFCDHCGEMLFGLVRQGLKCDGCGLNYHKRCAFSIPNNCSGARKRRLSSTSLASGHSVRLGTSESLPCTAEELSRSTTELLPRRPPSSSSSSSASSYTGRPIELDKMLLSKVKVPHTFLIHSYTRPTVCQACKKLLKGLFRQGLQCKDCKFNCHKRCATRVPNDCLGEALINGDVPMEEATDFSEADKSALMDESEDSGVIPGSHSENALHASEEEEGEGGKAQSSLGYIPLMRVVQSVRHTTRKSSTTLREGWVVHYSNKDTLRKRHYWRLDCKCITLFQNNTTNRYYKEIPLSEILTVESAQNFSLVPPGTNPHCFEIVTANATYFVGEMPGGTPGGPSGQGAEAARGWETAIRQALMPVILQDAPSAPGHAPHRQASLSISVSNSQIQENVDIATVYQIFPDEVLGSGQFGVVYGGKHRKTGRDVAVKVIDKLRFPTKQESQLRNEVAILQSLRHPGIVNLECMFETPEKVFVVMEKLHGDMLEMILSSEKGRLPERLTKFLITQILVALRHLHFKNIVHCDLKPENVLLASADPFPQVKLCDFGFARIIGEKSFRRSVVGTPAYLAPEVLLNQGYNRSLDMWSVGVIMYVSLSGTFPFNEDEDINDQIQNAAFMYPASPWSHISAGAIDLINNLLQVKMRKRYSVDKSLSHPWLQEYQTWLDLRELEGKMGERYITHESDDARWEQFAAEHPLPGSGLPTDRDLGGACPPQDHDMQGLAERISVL
# UniProt O60678, sequence (O60678 whole entry, looked up): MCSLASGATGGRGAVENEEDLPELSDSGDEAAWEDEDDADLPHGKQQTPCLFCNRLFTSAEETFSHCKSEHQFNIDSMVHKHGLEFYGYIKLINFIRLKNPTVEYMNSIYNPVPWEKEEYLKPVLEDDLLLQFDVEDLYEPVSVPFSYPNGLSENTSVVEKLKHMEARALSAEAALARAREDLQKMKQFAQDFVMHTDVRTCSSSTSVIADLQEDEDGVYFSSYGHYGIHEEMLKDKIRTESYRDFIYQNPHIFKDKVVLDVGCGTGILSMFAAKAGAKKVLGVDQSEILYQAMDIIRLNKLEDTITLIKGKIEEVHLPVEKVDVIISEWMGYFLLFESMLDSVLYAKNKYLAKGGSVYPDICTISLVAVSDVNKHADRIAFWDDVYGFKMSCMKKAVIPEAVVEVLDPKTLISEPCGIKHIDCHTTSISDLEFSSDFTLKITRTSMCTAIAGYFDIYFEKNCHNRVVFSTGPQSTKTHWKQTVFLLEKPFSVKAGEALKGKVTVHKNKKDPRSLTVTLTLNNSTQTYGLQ
# UniProt P60891, sequence (P60891 whole entry, looked up): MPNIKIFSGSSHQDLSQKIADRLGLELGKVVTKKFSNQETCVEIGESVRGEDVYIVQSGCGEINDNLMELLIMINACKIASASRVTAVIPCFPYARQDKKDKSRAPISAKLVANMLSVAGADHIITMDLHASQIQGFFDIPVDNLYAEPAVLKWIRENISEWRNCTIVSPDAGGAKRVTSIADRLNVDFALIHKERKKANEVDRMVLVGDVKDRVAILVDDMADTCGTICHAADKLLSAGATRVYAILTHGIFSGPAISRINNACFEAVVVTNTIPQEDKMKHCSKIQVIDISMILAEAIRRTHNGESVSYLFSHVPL
Target,probe-labelled cysteine peptide fold change (10 µM),probe-labelled cysteine peptide fold change (50 µM)
RHOC_P08134_20_TCLLIVFSK<|>RHOA_P61586_20_TCLLIVFSK<|>RHOB_P62745_20_TCLLIVFSK (UniProt P62745+P61586+P08134),-0.323,-0.507
RLF_Q13129_1494_VCQTADTQGHEHQTTR (UniProt Q13129),0.131,-0.309
QARS_P47897_665_GPSGCVESLEVTCR (UniProt P47897),-0.11,0.446
RMND5A_Q9H871_328+336_CWYHSIFACPILR (UniProt Q9H871),-0.0698,-0.177
RBM28_Q9NW13_97_NENSECPK (UniProt Q9NW13),-0.0194,0.16
PRMT3_O60678_67_LFTSAEETFSHCK (UniProt O60678),0.049,0.0747
PRPS1_P60891_41_KFSNQETCVEIGESVR (UniProt P60891),0.0818,0.329
RFC3_P40938_32_NLVQCGDFPHLLVYGPSGAGKK (UniProt P40938),-0.11,-0.186
RANBP2_P49792_1749_CIACQCPSK (UniProt P49792),0.0505,0.0953
RGS10_O43665_66_EFSEENVLFWLACEDFK (UniProt O43665),0.332,0.101
RAD54L2_Q9Y4B4_1143_MAASGSQGPSCESTSNGR (UniProt Q9Y4B4),-0.204,-0.485
REPIN1_Q9BWE0_433+436_VHSGERPFACEECGR (UniProt Q9BWE0),-0.108,-0.289
PRKD2_Q9BZL6_169_CDGCGLNYHK (UniProt Q9BZL6),-0.0725,0.00149
